In the library only some 12% were active in any assay of this set; here they are far more common.
SARS PLpro yeast: SARS-CoV PLP inhibition in yeast; S. cerevisiae expressing SARS-CoV PLpro, growth rescue; Potency, µM (titrated, usually from 32.9 µM), most hits filed as activators; 330,000 tested, 0.19% active; AID 485353; calls by dose curve; further: nearly all actives have a fitted effect of over 55% in size
Pf growth 96h: inhibits malaria parasite growth, 96 h. P. falciparum luciferase reporter growth, 96 h. Potency, µM (titrated, usually from 28.7 µM), actives largely listed as inhibitors. 320,000 tested, 6.9% active
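Compounds incubated with erythrocytes infected by luciferase-expressing P. falciparum (2% hematocrit, 0.05% parasitemia final) for 96 hours, 37 C in 5% CO2. Growth inhibition scored as decreased luciferase luminescence.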
Pf growth 48h: P. falciparum growth inhibition at 48 hours (one generation) | P. falciparum luciferase growth in erythrocytes, 48 h | Potency, µM (titrated, usually from 28.7 µM), hits mostly inhibitors | 310,000 tested, 5.9% active | AID 504832
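Here the parasites carry a stable luciferase gene and grow inside erythrocytes in Albumax-based RPMI medium with compound for one erythrocytic cycle. Activity is scored as loss of luminescent signal.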
AmpC no deterg: blocks E. coli AmpC beta-lactamase in detergent-free assay; Potency, µM (doses to about 57.1 µM), hits mostly inhibitors; P00811; AmpC nitrocefin hydrolysis, absorbance 480 nm, 0.0001% Triton; 330,000 tested, 0.52% active; further: nearly all actives have a fitted effect of over 20% in size
Target sequence (P00811 whole entry, looked up): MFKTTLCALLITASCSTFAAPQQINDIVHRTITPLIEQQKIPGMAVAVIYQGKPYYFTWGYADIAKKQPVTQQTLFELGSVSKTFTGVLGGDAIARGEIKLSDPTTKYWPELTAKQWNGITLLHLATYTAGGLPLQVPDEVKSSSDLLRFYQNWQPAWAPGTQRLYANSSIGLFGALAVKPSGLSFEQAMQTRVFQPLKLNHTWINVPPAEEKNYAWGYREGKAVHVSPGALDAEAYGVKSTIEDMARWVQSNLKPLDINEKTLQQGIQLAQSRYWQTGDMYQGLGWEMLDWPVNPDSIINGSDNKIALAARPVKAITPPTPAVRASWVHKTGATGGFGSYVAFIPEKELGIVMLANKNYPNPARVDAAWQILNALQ
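AmpC (5.3 nM in the dispensed reagent) in 20 mM phosphate pH 7.0 with 0.01% (detergent screen) or 0.0001% Triton X-100 was preincubated with compounds for 15 min at room temperature. Nitrocefin was then added from an 800 uM solution, and hydrolysis was followed at 480 nm.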
Sm TGR inh: inhibitors of Schistosoma mansoni thioredoxin glutathione reductase. 360,000 tested, 3% active. Potency, µM (series often up to 114 µM), actives largely listed as inhibitors. purified TGR, DTNB reduction, TNB absorbance 405 nm. Q962Y6; further: nearly all actives have a fitted effect of over 60% in size
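Kinetic colorimetric format: TGR-catalysed, NADPH-driven DTNB reduction monitored via TNB absorbance. Enzyme dispensed at 20 nM; compound exposure 15 min at room temperature before reaction start.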
AmpC detergent: blocks E. coli AmpC beta-lactamase in detergent assay. AmpC hydrolysis of nitrocefin, absorbance 480 nm, 0.01% Triton. Potency, µM (titrated, usually from 114 µM), usual class: inhibitors. 370,000 tested, 0.041% active. AID 485294; further: nearly all actives have a fitted effect of over 25% in size
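AmpC (5.3 nM in the dispensed reagent) in 20 mM phosphate pH 7.0 with 0.01% (detergent screen) or 0.0001% Triton X-100 was preincubated with compounds for 15 min at room temperature. Nitrocefin was then added from an 800 uM solution, and hydrolysis was followed at 480 nm.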
Numbers stand for hits; - = inactive; ? = inconclusive; . = no result shown; [ ] = remark or other dose. Unless noted, the call rests on the fitted dose curve; in most records, active means well fitted curve in the direction sought with a large enough effect; inconclusive means small, poorly fitted or top-dose-only effect, or another doubt; inactive means no such curve, though single readings can be large; an effect the other way counts as inactive or inconclusive.

SMILES	SARS PLpro yeast	Pf growth 96h	Pf growth 48h	AmpC no deterg	Sm TGR inh	AmpC detergent
CCCN(CC(=O)Nc1ccccc1C)C(=O)Cc1c(C)nc2ccccc2c1C	-	?	10µM	-	-	-
O=C(N/N=C/c1ccc([N+](=O)[O-])s1)c1ccncc1	-	1.5µM	4.7µM	-	?	-
CCn1c(=N)n(CC(=O)c2ccc(Cl)c(Cl)c2)c2ccccc21	-	-	?	-	-	-
CCOC(=O)c1c(-c2ccccc2)csc1NC(=O)c1nn(CC)cc1Br	-	.	13µM	-	-	?
CCOC(=O)CCCCC(=O)c1[nH]c(=O)[nH]c1CSc1nc(C)cc(C)n1	-	-	.	-	-[11.4 µM]	-
Cc1ccc(N2CCN(c3nc4ccc(C)cc4n4nnnc34)CC2)c(C)c1	.	.	.	.	-	-
O=C(COC(=O)c1cc(S(=O)(=O)N2CCOCC2)ccc1Cl)NCc1ccco1	-	-	-	-	-	-
COc1ccc(C(=O)NNC(=O)C(NC(=O)c2ccccc2NC(=O)c2ccco2)C(C)C)cc1 (configuration not stated)	-	-	-	-	-	?
COc1ccc([N+](=O)[O-])cc1C1NN=C(c2ccccc2O)S1 (configuration not stated)	-	.	?	-	-	-
COc1ccc(-c2cc(C(=O)N3CCN(c4ncccn4)CC3)c3ccccc3n2)c(OC)c1	-	1.85µM	?	-	-	-
CC1=NN(/C(=N\c2nnc(C)s2)Nc2ccc(C(C)(C)C)cc2)[C@H](c2ccc(C)cc2)S1	-	6.6µM	4.1µM	-	-	-
CCOC(=O)c1c(CN2CCCCC2)n(C)c2ccc(OC)c(S(=O)(=O)c3ccccc3)c12	-	7.4µM	10µM	-	-	?
Cc1ccc(C)c(S(=O)(=O)N2CCN(c3nc(CN4CCOCC4)nc4sc(C)c(C)c34)CC2)c1	-	12µM	12µM	-	-	?
OC(Cn1c2ccccc2c2ccccc21)C[n+]1cccc2ccccc21 (configuration not stated)	-	3.3µM	6.6µM	-	-	?
N#CC(C#N)=Cc1ccc(NC(=O)c2ccc(Br)cc2)cc1	-	-	-	-	2.51µM	-
C=CCNc1nc(NCC)nc(N2CCOCC2)n1	-	?	-	-	-	?
Cc1ccc(CN(C(=O)c2ccco2)C(C(=O)NC2CCCC2)c2ccc(N3CCOCC3)cc2)cc1 (configuration not stated)	-	-	10µM	-	?	-
CCO[C@H]1OC(C(=O)N2CCN(Cc3ccc4c(c3)OCO4)CC2)=C[C@@H](c2ccccc2)[C@@H]1CCCO	-	?	?	-	-	-
O=C(C[C@H]1C/C=C\CC[C@H](Cc2ccc(F)cc2)C(=O)OC[C@H]2CCCN2C1=O)NCCO	-	.	.	-	.	.
O=S(=O)(NCCc1ccccn1)c1ccc(F)c(F)c1	-	5.22µM	-	-	-	?
C/C(=N\NC(=O)C1CC1)c1ccc(C)c(C)c1	-	-	?	-	-	-
Cc1cc(C)cc(-n2ccnc2SCC(=O)Nc2ccc3c(c2)OCO3)c1	.	.	.	.	-	-
COCCn1cnc2c1c(=O)n(CC(=O)NCC(F)(F)F)c(=O)n2Cc1ccccc1	-	-	-	-	-	-
CCc1nnc2c(Nc3ccc(Br)c(C)c3)nc3ccccc3n12	.	.	.	.	-	-
O=C(NCc1ccco1)c1sc2ccccc2c1Cl	-	3.3µM	-	-	?	-
SMILES	SARS PLpro yeast	Pf growth 96h	Pf growth 48h	AmpC no deterg	Sm TGR inh	AmpC detergent
CC(C)c1ccccc1OCC(=O)N1CCCCCCC1	-	4.1µM	-	-	-	?
Cc1ccc2c(c1)N(S(=O)(=O)c1ccc(F)cc1)C(C(C)(C)C)CO2 (configuration not stated)	?	-	13µM	-	-	-
CCN1c2ccccc2-c2nc3ccccc3n2C1c1ccncc1 (configuration not stated)	-	10.4µM	5.22µM	-	-	-
CCN(CC)c1ccc(CN(C(=O)c2cc(=O)c3ccccc3o2)C2CCS(=O)(=O)C2)cc1 (configuration not stated)	.	.	.	.	-	-
CCCCn1cc(S(=O)(=O)c2ccc(C)c(C)c2)c(=O)c2cc(F)c(N3CCN(C)CC3)cc21	.	.	.	.	-	-
CN(C)C(=O)Oc1ccnc2cc(Cl)ccc12	-	-	-	-	.	-
O=C(CSc1nnc(C2COc3ccccc3O2)o1)NC1CCCCC1 (configuration not stated)	-	-	-	39.8µM	-	-
OCCC1CN(Cc2cccn2-c2nccs2)CCN1Cc1ccccc1 (configuration not stated)	-	-	-	-	-	-
O=c1c(-c2cc(-c3ccccc3)nc3c2COc2ccc(Cl)cc2-3)coc2ccccc12	.	.	.	.	-	-
Cc1cc(C)cc(-n2c(SC(C)C(=O)NCc3ccc4c(c3)OCO4)nc3ccccc3c2=O)c1 (configuration not stated)	-	-	13µM	-	-	-
COc1ccc(C(c2c(C)n(C)n(-c3ccccc3)c2=O)c2c(C)n(C)n(-c3ccccc3)c2=O)cc1O	-	-	-	-	-	-
CCn1c2ccccc2c2cc(Nc3cc(C)nc4ncnn34)ccc21	-	-	0.074µM	-	-	-
COc1cc(OC)cc(-c2c(-c3cccs3)c3cc(-c4ccc(C(N)=O)cc4)ccc3n2C)c1	-	.	.	-	.	.
COc1cccc(CNC(=O)CCC2CCCN(C(=O)c3ccccc3N(C)C)C2)c1 (configuration not stated)	-	?	?	-	79µM	-
O=C(O)CSc1nnc(-c2cccs2)n1-c1ccc(Cl)cc1	-	.	-	-	-	-
CCCCNC(=O)C1CCN(S(=O)(=O)c2cc(Br)cc3c2N(C(=O)CC)CC3)CC1	.	.	.	.	-	-
COc1ccc(NC(=O)C2CCN(c3ncnc4c3nc3n4CCCCC3)CC2)c(OC)c1	-	?	-	-	-	?
N#CC(=C1CCCC1)c1nc(-c2ccccc2)cs1	-	.	-	-	?	-
CCS(=O)(=O)N1N=C(c2ccc(C)cc2)CC1c1cc2ccc(OC)cc2nc1Cl (configuration not stated)	.	.	.	.	-	-
Clc1ccc2c(N/N=C/c3ccc(Br)cc3)ccnc2c1	-	1.47µM	0.329µM	-	-	-
Cc1nn(CCO)c2nc(-c3cccs3)cc(C(F)(F)F)c12	-	-	-	-	25µM	-

Bioassay records from PubChem BioAssay.
